The text below walks through data of the supplement of paper PMC13380429.

Values without a mark were called inactive.

In the experiment the test system is Vero E6 infected with SARS-CoV-2. As to the kind of experiment: SARS-CoV-2 infection rate relative to infected DMSO; higher = more infection, active = 60 or less. To be noted: 24 h.
On to `CC(=O)CC(c1ccccc1)c1c(O)c2ccccc2oc1=O` (stereo not given) [warfarin] (10 µM), for which the SARS-CoV-2 infection rate was 106%.

As for `Cc1ccc(CNc2ncnc3ccc(-c4ccc(CO)o4)cc23)o1` (10 µM), the SARS-CoV-2 infection rate was 106%. Then `O=C(O)Cc1cccc(OCCCN(Cc2cccc(C(F)(F)F)c2Cl)CC(c2ccccc2)c2ccccc2)c1` (10 µM), with 102%; and `CCCCCCCCCCCCCCCC(=O)O[C@@H]1[C@@H](O)[C@@H](O)[C@@H]([C@H](NC(=O)[C@@H]2C[C@@H](CCC)CN2C)[C@H](C)Cl)O[C@@H]1SC` [clindamycin-palmitate] (10 µM), with 108%.

With `CS(=O)(=O)c1ccc(-c2cc(Br)sc2-c2ccc(F)cc2)cc1` (10 µM), the SARS-CoV-2 infection rate was 104%. Then `CS(=O)(=O)Nc1c(O)ccc2c1CCC[C@H]2C1=NCCN1` (10 µM), with 110%; and `Cc1cc(OCCCS(C)(=O)=O)cc(C)c1-c1cccc(COc2ccc3c(c2)OC[C@H]3CC(=O)O)c1` (10 µM), with 108%. Then `NC(=O)OCC(O)COc1ccc(Cl)cc1` (stereo not given) [chlorphensin-carbamate] (10 µM), with 112%; and `NC(=O)NC1NC(=O)NC1=O` (stereo not given) [allantoin] (10 µM), with 104%; and `O=C1NC(=O)/C(=C/c2ccc3c(c2)OC(F)(F)O3)S1` (10 µM), with 106%. The figure for `Cc1ccc(-c2nc3ccc(C)cn3c2CC(=O)N(C)C)cc1` (10 µM) is 98.5%. Consider `CC(C)(C#N)c1ccc(N2C(=O)OCc3cnc4ccc(-c5cnc6ccccc6c5)cc4c32)cc1` (10 µM), for which the SARS-CoV-2 infection rate was 104%.

Regarding `CN(CCOP(=O)(O)O)C(=N)N` [creatinol-phosphate] (10 µM), the SARS-CoV-2 infection rate was 95.5%.

For `OCc1cncc(F)c1` [5-fluoro-3-pyridyl-methanol] (10 µM), the SARS-CoV-2 infection rate was 102%. Then `CCCN1CCN(c2ccc(C(=O)NC3(C(=O)NCC#N)CCCCC3)cc2)CC1` [balicatib] (10 µM), with 46% (active). The figure for `Nc1nc(OCc2cc(Br)cs2)c2[nH]cnc2n1` [lomeguatrib] (10 µM) is 104%. For `CC[N+](CC)(CC)CCOc1cccc(OCC[N+](CC)(CC)CC)c1OCC[N+](CC)(CC)CC` [gallamine-triethiodide] (10 µM), the SARS-CoV-2 infection rate was 112%.

`Cc1c(-c2ccc(-c3ccccc3F)cc2)nc2ccc(F)cc2c1C(=O)O` [brequinar] (10 µM): the SARS-CoV-2 infection rate was 95%. The figure for `CCOc1cc2ncc(C#N)c(Nc3ccc(F)c(Cl)c3)c2cc1NC(=O)/C=C/CN(C)C` [pelitinib] (10 µM) is 110%. On to `NCCCC[C@H](NC(=O)[C@@H]1CCCN1C(=O)[C@@H]1CSSC[C@H](N)C(=O)N[C@@H](Cc2ccc(O)cc2)C(=O)N[C@@H](Cc2ccccc2)C(=O)N[C@@H](CCC(N)=O)C(=O)N[C@@H](CC(N)=O)C(=O)N1)C(=O)NCC(N)=O` [lypressin] (10 µM), for which the SARS-CoV-2 infection rate was 91%.

Regarding `N[C@@H](CCNCc1ccc(Cl)cc1)C(=O)N1CCCCC1` (10 µM), the SARS-CoV-2 infection rate was 107%. As to `COc1cc2ncnc(Nc3ccc(Cl)cc3F)c2cc1OC` (10 µM), the SARS-CoV-2 infection rate was 117%. In the case of `CCc1cc(/C(C)=N/OCc2ccc(C3CCCCC3)c(C(F)(F)F)c2)ccc1CN1CC(C(=O)O)C1` [siponimod] (10 µM), the SARS-CoV-2 infection rate was 100%. The figure for `Nc1ccc(/N=N/c2ccccc2)c(N)n1` [phenazopyridine] (10 µM) is 87.5%; for `O=C(CCc1ccc(O)cc1)c1c(O)cc(O)cc1O[C@@H]1O[C@H](CO)[C@@H](O)[C@H](O)[C@H]1O` [phlorizin] (10 µM) it is 112%; for `Oc1c(Cl)cc(Cl)c2cccnc12` [chloroxine] (10 µM) it is 98.5%. Then `Nc1nnc(-c2cccc(Cl)c2Cl)c(N)n1` [lamotrigine] (10 µM), with 110%.

Take `CCC(C(=O)O)c1ccc(CC(C)C)cc1` (stereo not given) [butibufen] (10 µM): the SARS-CoV-2 infection rate is 108%. On to `COc1cc2ncnc(Nc3cccc(Br)c3)c2cc1OC` (10 µM), for which the SARS-CoV-2 infection rate is 104%. Then `O=C(Nc1cc(Oc2cc(F)c(NC(=O)C3(C(=O)Nc4ccc(F)cc4)CC3)cc2F)ccn1)C1CC1` [altiratinib] (10 µM), with 88.5%; and `CCCOc1ccc2c(c1)CC[C@@H]1[C@@H]2CC[C@]2(C)[C@@H](OC)CC[C@@H]12` [promestriene] (10 µM), with 99.5%; and `CC(C)n1nc(-c2ccc3oc(N)nc3c2)c2c(N)ncnc21` (0.833333 µM), with 102%. Then `c1cnc(N2CCN(Cc3ccc4c(c3)OCO4)CC2)nc1` [piribedil] (10 µM), with 98.5%. The figure for `CCCCN(CCCC)CC(O)c1cc(Cl)cc2c1-c1ccc(Cl)cc1/C2=C/c1ccc(Cl)cc1` (stereo not given) [lumefantrine] (10 µM) is 91.5%. On to `COc1cc(SC)ccc1C(=O)N1CCC(Cc2ccccc2)CC1` (10 µM), for which the SARS-CoV-2 infection rate is 104%.

Take `CCCCN1CCCC1CNC(=O)c1cc(C#N)c2ccccc2c1OC` (stereo not given) [nafadotride] (10 µM): the SARS-CoV-2 infection rate is 89%. Then `O=C(O)CC[C@H]1CC[C@@](c2cc(F)ccc2F)(S(=O)(=O)c2ccc(Cl)cc2)CC1` (10 µM), with 110%; and `C[C@@H](O[C@H]1OCCN(Cc2nn[nH]c2CN(C)C)[C@H]1c1ccc(F)cc1)c1cc(C(F)(F)F)cc(C(F)(F)F)c1` (10 µM), with 58% (active); and `CCOP(=S)(OCC)Oc1ccc2c(C)c(Cl)c(=O)oc2c1` [coumophos] (10 µM), with 110%. Regarding `COc1cc2ncnc(Nc3ccc(Oc4ccccc4)cc3)c2cc1OC` [SRC-kinase-inhibitor-I] (0.833333 µM), the SARS-CoV-2 infection rate is 110%.
